Compound activity deposited in PubChem by several laboratories.
The list is not random: actives were taken first. Their share in the collection is about 2.5%.
PG9 Ab binder: small molecules binding HIV-1 gp120 antibody PG9. inhibition, % at 6.7 µM. TR-FRET gp120-PG9 antibody binding. 360,000 compounds, 0.43% hits; in the data active = inhibition above about 8.5%
ABCB6 inh 2: human ABCB6 transporter inhibition | Q9NP58 | K562-ABCB6 porphyrin accumulation, flow cytometry, 1 h; active compounds read low | fluorescence ratio to DMSO, % at 10 µM | 360,000 compounds, 0.19% hits | AID 602162;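 active = fluorescence ratio to DMSO below 75%, the collection mean minus 3 SD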;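 also: signal is porphyrin accumulated inside mitochondria; 100% equals median channel fluorescence of DMSO control wells; lower ratio means ABCB6 inhibition with less porphyrin fluorescence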
Target sequence (Q9NP58 whole entry, looked up): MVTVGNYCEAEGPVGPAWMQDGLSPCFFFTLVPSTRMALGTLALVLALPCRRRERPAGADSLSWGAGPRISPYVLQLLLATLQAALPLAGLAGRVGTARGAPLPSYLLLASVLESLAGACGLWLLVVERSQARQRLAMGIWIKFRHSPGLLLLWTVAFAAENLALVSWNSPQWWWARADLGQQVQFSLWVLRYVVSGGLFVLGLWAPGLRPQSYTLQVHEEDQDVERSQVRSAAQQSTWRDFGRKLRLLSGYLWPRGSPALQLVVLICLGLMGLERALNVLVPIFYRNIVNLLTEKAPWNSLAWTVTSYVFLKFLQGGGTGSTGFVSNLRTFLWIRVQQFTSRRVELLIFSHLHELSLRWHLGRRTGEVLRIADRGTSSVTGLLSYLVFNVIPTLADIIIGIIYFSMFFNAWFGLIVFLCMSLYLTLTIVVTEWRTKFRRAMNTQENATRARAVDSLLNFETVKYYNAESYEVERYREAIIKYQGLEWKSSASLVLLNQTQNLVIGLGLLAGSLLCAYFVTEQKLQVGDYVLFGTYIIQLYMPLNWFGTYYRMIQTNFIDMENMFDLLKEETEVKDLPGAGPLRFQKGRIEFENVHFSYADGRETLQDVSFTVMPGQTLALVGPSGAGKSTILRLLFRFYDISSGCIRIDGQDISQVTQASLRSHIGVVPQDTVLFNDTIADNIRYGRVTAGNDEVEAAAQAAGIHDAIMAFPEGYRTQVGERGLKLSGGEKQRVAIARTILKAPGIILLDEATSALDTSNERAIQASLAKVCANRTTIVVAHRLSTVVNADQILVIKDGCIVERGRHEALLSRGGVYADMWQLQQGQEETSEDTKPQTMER
rCAG binder: binds r(CAG) RNA repeats. r(CAG) RNA repeat, TO-PRO-1 dye displacement fluorescence. inhibition, % at 3 µM. 370,000 compounds, 1.3% hits. AID 651821;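 active = inhibition above the plate cutoff, the mean of all test compounds on that plate plus 3 SD, cut at about 35% in these data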;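 also: 0% = DMSO alone and 100% = 100 µM mitoxantrone as full dye displacement; higher means more dye released from RNA so lower well fluorescence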
Exocytosis inh: blocks lytic granule exocytosis; TALL-104 LAMP-1 surface exposure, flow cytometry; cells stimulated with thapsigargin and PMA; inhibition, % at 10 µM; 360,000 compounds, 0.66% hits; AID 651702;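 active = inhibition above about 55%, limit read from the data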
rCAG binder conf: r(CAG) RNA repeat binding, confirmation | shares compounds with rCAG binder | TO-PRO-1 dye displacement fluorescence | inhibition, % at 3 µM | 4,300 compounds, 70% hits | AID 652065;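 active = inhibition above a per-plate cutoff, the mean inhibition of sample wells plus 3 SD, cut at about 35% in these data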;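 also: loss of TO-PRO-1 fluorescence as compound displaces dye from 1x1 AA loop RNA; 0% = DMSO only wells and 100% = 100 µM mitoxantrone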
dCAG dye counter: counter-screen for rCAG RNA binders: DNA CAG dye complex inhibitors. shares compounds with rCAG binder. d(CAG) DNA oligo TO-PRO-1 dye displacement, fluorescence. inhibition, % at 3 µM. 4,300 compounds, 94% hits. AID 652068;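 active = inhibition above its plate's cutoff, the mean test-well inhibition plus 3 SD, cut at about 4.8% in these data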;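 also: 0% = DNA dye mix with DMSO and 100% = 100 µM mitoxantrone; hits displace the dye from DNA and so lower well fluorescence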
DNA CAG DR: counter-screen for rCAG binders: inhibitors of DNA CAG TO-PRO-1 complex. shares compounds with rCAG binder. DNA CAG/GTC duplex TO-PRO-1 dye displacement fluorescence. IC50, µM. 250 compounds, 20% hits. AID 686960; in the data active = IC50 below about 10 µM
* = called active by the depositor; i = inactive; / = no result given.

SMILES	PG9 Ab binder	ABCB6 inh 2	rCAG binder	Exocytosis inh	rCAG binder conf	dCAG dye counter	others
O=C(O)c1cc(-c2ccc3ccccc3c2)nc2ccc(F)cc12	-2	118	37*	4	19	4
COc1ccccc1C(=O)Nc1ccnn1C1CCN(C(=O)c2ccoc2C)CC1	-2	99	1	-6	/	/
NNc1nc(Nc2ccc([N+](=O)[O-])cc2)nc(N2CCCCCC2)n1	-1	97	36*	-7	29	16*
CCOC(=O)c1c(NC(=O)C2CCCO2)sc(C)c1C (stereo unspecified)	-1	92	-5	-2	/	/
CN(C)S(=O)(=O)c1cccc(NC(=S)NNC(=O)c2cc3ccccc3cc2O)c1	0	94	87*	-3	86*	56*
COc1ccc(CN2CCN(c3nc4ccccc4s3)CC2)cc1	0	101	-3	-12	/	/
COC(=O)[C@]12C[C@H](CC(=O)NCc3ccc(C)o3)C(=O)N(CCC3=CCCCC3)C1=C[C@H](C(C)C)O[C@@H]2C1CC1	/	/	6	/	/	/
Cc1ccc(-c2csc(NC(=O)c3ccno3)n2)cc1	0	98	45*	1	49*	22*
COc1ccc(-c2nn(-c3ccccc3)cc2/C=C(\CC(=O)O)c2nc3ccccc3s2)cc1OC	2	98	53*	-1	64*	22*
CNC(=O)c1cnn(-c2nc(-c3ccc(OC)cc3)cs2)c1C(F)(F)F	-1	100	-1	-1	/	/
Cc1ccc(S(=O)(=O)NC(=O)C2(C)CCN2C(=O)c2ccccc2CCc2ccccc2)nc1 (stereo unspecified)	-2	100	23	-4	/	/
COc1cc(/C=N/N=C2/NC(=O)C(CC(=O)O)S2)ccc1OCc1cccc(Cl)c1 (stereo unspecified)	0	95	43*	4	26	5.5*
CCCCc1ccc(S(=O)(=O)NC(=O)C2(C)CCN2C(=O)CCc2cccs2)cc1 (stereo unspecified)	-2	99	44*	-6	36*	9.9*
CC(/C=C1\SC(=S)N(C(C(=O)O)C(C)C)C1=O)=C\c1ccccc1 (stereo unspecified)	0	102	72*	14	75*	31*	DNA CAG DR=i
COc1ccc(/C=C2\SC(=S)N(C(Cc3ccccc3)C(=O)O)C2=O)cc1 (stereo unspecified)	-2	99	65*	-2	71*	34*	DNA CAG DR=i
O=C1Cc2cc(NS(=O)(=O)c3ccc([N+](=O)[O-])cc3)cc3c2N1CCC3	0	95	8	0	/	/
O=C1NC(=Nc2cccc(O)c2)S/C1=C\c1cccc([N+](=O)[O-])c1	-1	103	47*	8	33	11*
CCOc1ccccc1C(=O)Nc1ccc(S(=O)(=O)Nc2cc(OC)nc(OC)n2)cc1	2	92	51*	-1	28	7.6*
CC(=O)OC[C@H]1O[C@H](C#Cc2ccc(C(C)(C)C)cc2)C=C[C@H]1OC(=O)Nc1ccccc1	-3	/	7	/	/	/
CCOC(=O)C1=C(O)/C(=C\c2ccc(CNS(=O)(=O)c3ccc(Br)cc3)o2)N=C1C	-8	97	37*	-1	43*	16*
Cc1ccc(F)c(S(=O)(=O)NC(=O)C2(C)CCN2C(=O)Cc2ccc(-c3ccccc3)cc2)c1 (stereo unspecified)	0	97	60*	-8	55*	18*
CCOC(=O)c1c(NS(=O)(=O)c2cccc(OC)c2)sc2c1CCC2	-3	94	60*	-4	69*	23*
Cc1cccc(NC(=O)c2ncn3c2C(=O)NC[C@H]3C)c1	1	96	2	1	/	/
Brc1cccc(C=Nc2cccc3ncccc23)c1	-1	105	1	16	/	/
COc1ccccc1NS(=O)(=O)c1cc(C(=O)Nc2ccc(S(=O)(=O)Nc3onc(C)c3C)cc2)ccc1C	0	95	70*	10	78*	30*	DNA CAG DR=i
SMILES	PG9 Ab binder	ABCB6 inh 2	rCAG binder	Exocytosis inh	rCAG binder conf	dCAG dye counter	others
C/C=C/c1ccc(O)c(OC)c1	1	108	2	1	/	/
COc1ccccc1N=c1oc2cc(O)ccc2cc1C(N)=O	-1	95	40*	-1	6	2
COc1cc(/C=C2/C(=O)NN(c3cccc(C)c3)C2=O)cc([N+](=O)[O-])c1O	-11	91	39*	-4	20	6.1*
N#CC1(NC(=O)COC(=O)c2ccccc2SCC(=O)N2CCCC2)CCCCC1	-2	97	-3	-2	/	/
CC(/C=C1\SC(=S)N(NC(=O)c2ccncc2)C1=O)=C\c1ccccc1	-2	99	42*	8	31	9.3*
CCOC(=O)c1c(NC(=O)/C=C/C(=O)O)sc(C)c1-c1ccc(Cl)cc1	-1	90	46*	6	46*	11*
CCOc1ccc(-c2cc(NC(=O)c3c(F)cccc3F)c(C(=O)O)s2)cc1	-3	94	83*	-11	85*	44*
CC(=O)c1ccc(NC(=O)CSc2ccsc2[N+](=O)[O-])cc1	-2	91	35*	1	20	14*
NCc1csc(NC(=O)Nc2cccc(C(F)(F)F)c2)n1	0	104	53*	-10	51*	11*	DNA CAG DR=>30
Cc1noc(NS(=O)(=O)c2ccc(NC(=O)c3cc(S(=O)(=O)N(C)c4ccccc4)ccc3Cl)cc2)c1C	-1	99	77*	3	76*	41*
O=C(C1=C(O)C(=O)N(CCN2CCOCC2)C1c1cccnc1)c1cc2ccccc2o1 (stereo unspecified)	3	98	4	-2	/	/
O=C(O)c1cc(S(=O)(=O)Nc2ccc3cn[nH]c3c2)ccc1O	-1	97	5	-3	/	/
COC(=O)CCCCCN1C(=O)NC(C2CC2)C(C(=O)OCc2ccccc2)=C1C (stereo unspecified)	2	101	-1	0	/	/
CC1(C)Cc2nc3sc4c(=O)n(CC(N)=O)cnc4c3cc2CO1	-1	98	2	0	/	/
Cc1cccc2c(C(=O)n3cccn3)cc(-c3ccccc3Cl)nc12	2	101	7	-5	/	/
Cc1ccc2nc(-c3ccc(NC(=O)COCC(=O)O)cc3)sc2c1	-2	101	42*	2	34	8.3*
O=C1C=CC(=O)c2c(O)c(N3CCN(CCO)CC3)c(Cl)c(O)c21	2	104	26	10	/	/
